Laboratory results: PubChem BioAssay AID620 (Sanford-Burnham Center for Chemical Genomics, 2007)
Hit rate of the full screen: of about 87,000 compounds, about 360 (0.41%) were called active. No stated cut-off is given here; in the data, active means cytotoxicity above about 50%; inactive means the rest. The sample as a whole holds a higher share of actives than the screen did.

Assay: cytotoxicity in HT1080 fibrosarcoma cells, cell-based, fluorescence readout (AID 620);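 further: cells exposed to compound overnight then 4 h with Alamar Blue; 0% = vehicle DMSO and 100% = killing control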
Settings: HT1080 viability, at 10 µM, active compounds read high

SMILES | cytotoxicity
CN(C)CCCN1c2ccccc2Sc2ccccc21 | 15.9% (inactive)
CN(C(=O)c1cc2n(n1)C(C(F)(F)F)CC(c1ccco1)N2)c1ccc(OC(F)(F)F)cc1 (centres undefined) | -1.6% (inactive)
CCCC(C)C1C(C#N)=C(N)Oc2cc(C)oc(=O)c21 (centres undefined) | 0.8% (inactive)
Cc1onc(-c2ccccc2)c1C(=O)Nc1cccc(C#N)c1 | -1.8% (inactive)
Cc1ccc(S(=O)(=O)N2CCN(C(=O)c3ccc(OCc4c(C)noc4C)cc3)CC2)cc1 | -2.3% (inactive)
Cc1ccc(C2CC(=O)Nc3cc4c(cc32)OCO4)o1 (centres undefined) | 40% (inactive)
COc1cc(C2C(C#N)=C(N)Oc3cc(N(C)C)ccc32)cc2c1OCO2 (centres undefined) | 63.3% (active)
COc1ccc(-c2cn3cc(Cl)ccc3n2)cc1OC | 98.8% (active)
Cc1cc(=O)oc2cc(OCC3CC(c4ccccc4Cl)=NO3)ccc12 (centres undefined) | 63.5% (active)
Cc1ccc(C2C(C(=O)O)c3ccccc3C(=O)N2C)o1 (centres undefined) | 3.3% (inactive)
COc1ccccc1Oc1ccc(S(=O)(=O)N2CCOCC2)cc1S(=O)(=O)N1CCOCC1 | -0.3% (inactive)
COc1ccc(NC(=O)Cn2nnc(C(=O)NCc3ccco3)c2N)c(OC)c1 | -0.4% (inactive)
COc1ccc(NC(=O)CC(=O)Nc2ccc(OC)cc2OC)c(OC)c1 | -3.5% (inactive)
CN(C)S(=O)(=O)c1ccc(S(=O)(=O)N(Cc2ccco2)Cc2ccccc2Cl)cc1 | -1.9% (inactive)
CC1=C(C)/C(=N/OC(=O)c2cccc([N+](=O)[O-])c2)C=CC1=O | 7.5% (inactive)
CC1(C)CC(=O)C(C2C3=C(CC(C)(C)CC3=O)Oc3ccccc32)=C(O)C1 (centres undefined) | -2.6% (inactive)
CSc1nc2ccc(S(=O)(=O)N(C)C)cc2s1 | -0.9% (inactive)
CCCCCCCCCCCCCCCC(O)C(N)CO (centres undefined) | 58.2% (active)
O=C(NCCc1c[nH]c2ccccc12)c1cnc2sccn2c1=O | -1.9% (inactive)
Cc1cccc(N2CCN(C(=O)c3ccc(CS(=O)(=O)c4ccccc4C)o3)CC2C)c1 (centres undefined) | 51.2% (active)
COc1ccccc1N1CCN(c2nc(C)nc3c2oc2ccccc23)CC1 | 74.7% (active)
CCSc1nnc(NC(=O)c2ccc(Br)s2)s1 | 68.3% (active)

SMILES | cytotoxicity
CCC1CCCN1Cn1cnc2c([nH]c3ccccc32)c1=O (centres undefined) | 2.5% (inactive)
COCCNC(=O)C(c1cccs1)N(C(=O)Cn1nnc2ccccc21)c1ccccc1 (centres undefined) | 2.1% (inactive)
Cc1cc(C)c2nc(SCC(=O)N3CC(=O)Nc4ccccc43)c(C#N)cc2c1 | 70.8% (active)
COC(=O)c1ccccc1S(=O)(=O)C(C)(C)C | 7.6% (inactive)
Cc1c(C(=O)OC2CCC(C)CC2)[nH]c2c1C(=O)CCC2 (centres undefined) | 0.6% (inactive)
CSc1nnc(-c2ccccc2)o1 | -3.8% (inactive)
CCC(c1nnnn1C1CCCC1)N1CCN(c2ccccc2F)CC1 (centres undefined) | -20.4% (inactive)
Cc1noc(C)c1S(=O)(=O)N1CCCC(C(=O)NCc2ccccn2)C1 (centres undefined) | 3.9% (inactive)
Cc1ccccc1-n1c(SCC(=O)N2CCN(c3ccccc3)CC2)nnc1-c1ccncc1 | -3.7% (inactive)
CN1CCN(C(=O)c2ccc(C3SCC(=O)N3Cc3ccco3)cc2)CC1 (centres undefined) | -8.2% (inactive)
Cc1ccc(SCC(=O)NCCCN2CCOCC2)cc1 | 4.3% (inactive)
CCOc1ccc(NC(=O)c2cc3cc4ccc(OC)cc4nc3o2)cc1 | -4.9% (inactive)
Cc1ccccc1C(NC(N)=O)c1ccccc1 (centres undefined) | 0.3% (inactive)
Cc1ccc(S(=O)(=O)Nc2cccc3ncccc23)s1 | 54.9% (active)
COCCn1nnnc1C(c1ccc2ncccc2c1)N1CCN(c2ccccc2F)CC1 (centres undefined) | -18.9% (inactive)
O=C(CCn1c(=O)sc2ccccc21)NCc1ccccc1 | 0% (inactive)
CCOc1ccc(-c2cnc(SCC(N)=O)nc2N)cc1 | 3.8% (inactive)
Oc1c(CN2CCOCC2)cc(COCc2ccccc2)c2cccnc12 | 20.5% (inactive)
O=S(=O)(c1ccccc1)N1c2cc(Cl)ccc2Oc2nc3ccccc3nc21 | -4.7% (inactive)
Cc1ccc(C2C(C#N)=C(N)Oc3n[nH]c(C)c32)cc1 (centres undefined) | 1.3% (inactive)
O=C(COc1ncnc2ccccc12)NC1CCS(=O)(=O)C1 (centres undefined) | 0.3% (inactive)
COc1cc(NC(=O)c2nccnc2C(=O)O)cc(OC)c1 | -8% (inactive)

SMILES | cytotoxicity
O=C1C(=O)c2ccc(-c3ccccc3)cc2-c2ccccc21 | 47.5% (inactive)
CCSc1nnc(NC(=O)c2ccccn2)s1 | -11% (inactive)
COc1cc(CC(=O)NCc2ccc3c(c2)OCO3)cc(OC)c1OC | 3.1% (inactive)
CCOC(=O)c1[nH]c(C)c(C(=O)c2ccc(C)cc2)c1C | 59.5% (active)
COc1cc(C2C(C#N)=C(N)Oc3cc(O)ccc32)cc(OC)c1OC (centres undefined) | 64.7% (active)
O=C(CSc1ncn[nH]1)Nc1ccccc1Sc1ccc(Cl)cc1 | 41.7% (inactive)
Cc1ccc(NC(=O)N(CCCN2CCOCC2)Cc2cc3cc4c(cc3[nH]c2=O)OCO4)cc1 | -5.1% (inactive)
OC(CNCCc1ccccc1)c1ccccc1 (centres undefined) | -2.3% (inactive)
Cc1cc(NC(=O)CSc2nnc3c(C)cc4c(C)ccc(C)c4n23)no1 | 58.9% (active)
O=C(O)CCc1ccc(-c2cccs2)n1CCC(=O)O | -6.8% (inactive)
COc1ccccc1NC(=O)c1ccc(NS(C)(=O)=O)cc1 | -6.8% (inactive)
CCc1nnc(NC(=O)CSc2nccn2-c2cccc(C)c2C)s1 | -9.5% (inactive)
COc1ccc(NC(=O)CCN2CCCCC2)cc1 | 9% (inactive)
Cn1cc(S(=O)(=O)NCc2cccs2)c(=O)n(C)c1=O | 0.5% (inactive)
Cc1cc(NCCO)nc(-n2nc(C)cc2C)n1 | -5.5% (inactive)
COCCNC(=O)COC(=O)/C=C/c1c(C)nn(Cc2ccc(Cl)cc2Cl)c1Cl | 5.2% (inactive)
Cc1cc(C)n2cc(CSc3nc4cc(Cl)ccc4o3)nc2n1 | 1% (inactive)
CCSc1nnc(NC(=O)COc2ccccc2)s1 | -5% (inactive)
COc1ccc(C(=O)Nc2ccc(N3CCOCC3)cc2)cc1OC | -4.9% (inactive)
COc1ccc(-c2nc(-c3ccccc3)c(-c3cc([N+](=O)[O-])ccc3C)[nH]2)cc1O | 10.8% (inactive)
